# Source: PubChem
# Most compounds without a hit are left out; they make up all but 2.6% or so of the library.
# Rce1 inh = blocks yeast Ras-converting enzyme; yeast membranes, quenched prenylated peptide cleavage fluorescence; calls only; 290,000 tested, 0.27% active;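 active = fall in fluorescence gain of 50% or more versus controls, with final raw signal at or below 3038400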;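 also: plate controls were neutral control wells for no effect and wells lacking membranes for full effect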
# Exocytosis inh = blocks lytic granule exocytosis; inhibition, % at 10 µM; TALL-104 LAMP-1 surface exposure, flow cytometry; cells stimulated with thapsigargin and PMA; 360,000 tested, 0.66% active;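 active = inhibition above about 55%, limit read from the data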
# Platelet DG rel = modulates dense granule release in human platelets; human platelet-rich plasma, SFLLRN dense granule ATP release, luminescence; inhibition, %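 (compounds screened at 7.5 µM in platelet-rich plasma)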; 300,000 tested, 0.22% active; AID 1663;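 active = mean replicate score, as percent of positive control, at or above 50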
# ABHD5 PLIN5 PPI = inhibitors of human ABHD5-perilipin-5 interaction; Q00G26+Q8WTS1; Split G. princeps luciferase complementation, luminescence, 4 h; inhibition, % at 4 µM; 360,000 tested, 0.78% active; AID 602281;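 active = inhibition above the mean inhibition across every tested compound plus 3 SD, cut at about 22% in these data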;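 also: 0% = DMSO only wells and the 100% control is not disclosed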
# Target sequence (Q00G26 whole entry, looked up): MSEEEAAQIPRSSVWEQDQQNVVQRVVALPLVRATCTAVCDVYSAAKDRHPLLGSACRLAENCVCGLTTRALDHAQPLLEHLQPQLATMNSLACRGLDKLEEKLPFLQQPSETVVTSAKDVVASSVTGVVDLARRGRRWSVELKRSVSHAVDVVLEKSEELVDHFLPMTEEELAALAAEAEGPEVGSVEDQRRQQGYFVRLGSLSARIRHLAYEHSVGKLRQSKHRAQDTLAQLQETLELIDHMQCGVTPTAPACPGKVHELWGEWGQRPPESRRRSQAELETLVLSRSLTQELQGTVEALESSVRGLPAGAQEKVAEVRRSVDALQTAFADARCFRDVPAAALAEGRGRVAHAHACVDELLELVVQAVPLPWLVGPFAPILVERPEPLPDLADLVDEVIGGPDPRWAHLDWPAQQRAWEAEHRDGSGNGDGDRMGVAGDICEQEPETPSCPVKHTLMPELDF
# Target sequence (Q8WTS1 whole entry, looked up): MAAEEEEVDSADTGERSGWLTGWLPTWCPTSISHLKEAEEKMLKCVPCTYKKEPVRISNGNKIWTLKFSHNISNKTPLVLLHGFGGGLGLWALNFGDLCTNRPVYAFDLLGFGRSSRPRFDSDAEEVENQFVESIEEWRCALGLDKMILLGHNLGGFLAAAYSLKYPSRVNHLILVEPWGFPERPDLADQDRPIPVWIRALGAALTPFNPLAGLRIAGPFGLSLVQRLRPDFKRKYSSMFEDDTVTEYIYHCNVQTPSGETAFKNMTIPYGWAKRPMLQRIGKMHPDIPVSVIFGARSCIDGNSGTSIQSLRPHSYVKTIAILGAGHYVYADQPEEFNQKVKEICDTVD
# M18AAP inhibitor = blocks P. falciparum M18 aspartyl aminopeptidase | inhibition, % at 7.35 µM | 290,000 tested, 1.2% active | AID 1822 | recombinant PfM18AAP, H-Glu-NHMec fluorogenic cleavage;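 active = inhibition above the campaign mean inhibition over all tested compounds plus 3 SD, cut at about 28% in these data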;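 also: 0% = plate median of test compound wells and 100% = 2 mM ZnCl2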
# Granule exo CP1 = lytic granule exocytosis inhibition; shares compounds with Exocytosis inh; TALL-104 cells, LAMP-1 externalization, flow cytometry; stimulated with PMA plus thapsigargin; inhibition, % at 10 µM; 1,500 tested, 11% active; AID 651954; in the data active = inhibition above about 60%;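 also: 0% = stimulated vehicle wells and 100% = unstimulated wells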
# An asterisk follows results filed as active; i = inactive; ? = inconclusive; . = not tested or not shown; + = active, no number; ! = not active in a repeat.
SMILES,Rce1 inh,Exocytosis inh,Platelet DG rel,ABHD5 PLIN5 PPI,M18AAP inhibitor,Granule exo CP1
Cc1ccc(-c2noc(-c3ccccc3F)n2)cc1,i,-2,11,1,-1,.
COc1ccc(C(O)(CCN2CCCCC2)C2CCCCC2)cc1 (stereo not given),i,75*,10,-3,-10,-12
CCN(CC)c1ccc(/C=N/O)cc1,i,-1,12,-5,-10,.
O=C1S/C(=C\c2ccc(N3CCOCC3)o2)C(=O)N1Cc1ccc(F)cc1,.,32,.,17,7,.
COc1cccc(CNC(=O)C2CCN(S(=O)(=O)c3ccc(Br)s3)CC2)c1,.,63*,14,4,0,-14
C(=C\c1ccco1)/c1ccc2ccccc2n1,i,59*,?,12,-10,-5
Cc1ccc(S(=O)(=O)N2CCN(CC(=O)N3CCOCC3)CC2)cc1,i,-3,-9,0,3,.
COc1ccc2sc(N(CCCN(C)C)C(=O)c3ccc(S(=O)(=O)N4CCCC4)cc3)nc2c1,i,4,-12,2,.,.
CC1CC(=O)c2cnc(N3CCOCC3)nc2C1 (stereo not given),i,100*,4,2,-11,-4
CCOC(=O)C1(Cc2ccccc2)CCN(Cc2ccc(C)s2)CC1,i,64*,5,-5,-5,-4
CC(NC(=O)C1CCN(S(=O)(=O)c2ccc(Br)s2)CC1)c1ccccc1 (stereo not given),.,66*,22,4,3,-11
O=C(NC1CCCCC1)c1ccc(CN2CCOCC2)cc1,.,-2,.,5,-7,.
COc1ccc2nc(C)cc(N3CCN(c4ccccc4)CC3)c2c1,i,65*,-2,-1,4,-2
COc1cccc(-c2cc(C(=O)O)no2)c1,i,1,5,11,1,.
COc1cc(/C=C2\SC(=S)N(CCC(=O)Nc3ccccc3)C2=O)cc(OC)c1OC,i,-5,15,-1,4,.
O=C1OC(c2ccccc2)(c2cc(Br)ccc2O)c2ccccc21 (stereo not given),.,103*,.,-3,.,99*
COC(=O)CSc1nnc([C@H](Cc2ccccc2)NC(=O)OC(C)(C)C)o1,i,6,27,1,3,.
COc1ccc(CN2CCCC(N3CCN(c4cccc(Cl)c4)CC3)C2)cc1OC (stereo not given),i,67*,0,-2,-3,-15
COCc1c(C(=O)OCC(=O)N(C)C2CCS(=O)(=O)C2)oc2ccccc12 (stereo not given),.,-2,.,-2,.,.
COC(=O)C1CCN(CCCOc2ccc(CN3CCN(c4ccc([N+](=O)[O-])cc4)CC3)cc2)CC1,i,84*,2,2,3,-10
CCN(CC)CCCn1c(SCC(=O)Nc2cccc(F)c2)nnc1-c1ccoc1C,i,48,-12,2,-6,.
COCCN1C(=O)N[C@H](c2cccc(C(F)(F)F)c2)C(C(=O)OC)=C1C,i,.,3,.,9,.
Cc1c(NC(=O)COc2cccc(Br)c2)c(=O)n(-c2ccccc2)n1C,.,70*,-14,5,-9,-4
C[C@H](c1ccccc1)N1C[C@H](COCc2ccccc2)Oc2cc(N3CC[C@@H](N(C)C)C3)ccc2S1(=O)=O,.,62*,.,3,.,22
COc1ccc(NC(=O)c2ccccc2OCc2ccc(F)cc2)c(OC)c1,i,85*,-24,0,6,-11
SMILES,Rce1 inh,Exocytosis inh,Platelet DG rel,ABHD5 PLIN5 PPI,M18AAP inhibitor,Granule exo CP1
CCCCCCN1C=CC(=C2C(=O)c3ccccc3C2=O)C=C1,i,0,8,1,4,.
O=C(O)c1ccc(-c2noc(-c3ccccc3F)n2)cc1,i,97*,69*,6,.,-12
CC(=O)Nc1ccc(C=NN=C2c3ccccc3-c3ccccc32)cc1,.,-1,.,11,.,.
Cc1cn2c(=O)c(C(=O)NCc3ccc4c(c3)OCO4)cnc2s1,i,59*,21,1,.,-10
O=C(O)c1cccc(NC(=S)N/N=C/c2ccccc2OCc2cccc(Br)c2)c1,i,-1,-5,-8,15,.
COc1cccc(N2CCc3c(C)nc4ccc(Cl)cc4c32)c1,i,82*,-3,6,-3,-7
CCOc1cccc(CN(CC)CC2CCCN(CCc3cccc(OC)c3)C2)c1O (stereo not given),i,85*,-6,-7,5,-12
O=C1CCCCCN1C(=O)c1ccc(C(=O)N2CCCCCC2=O)cc1,i,4,-35,-3,-10,.
CN(C(=O)c1cccc(NC(=O)Cc2ccc(NC(=O)C3CCN(C(=O)C4CCC4)CC3)cc2)c1)C1CCCCC1,.,58*,.,0,.,-13
Cc1nc(SCc2nc3ccc([N+](=O)[O-])cc3[nH]2)c2oc3ccccc3c2n1,.,93*,.,2,.,-14
O=C(C[n+]1ccc2ccccc2c1)c1ccccc1,i,-3,-2,1,-3,.
CCOc1ccc(NC(=O)N(CCN2CCOCC2)Cc2ccc3c(c2)CCCN3CC)cc1,i,2,-7,1,18,.
Cc1cccc(C)c1N/C=C/c1onc(C)c1[N+](=O)[O-],i,3,31,5,-1,.
Cc1ccc2cccc(NC(=O)c3ccc(Br)o3)c2n1,i,89*,2,-5,-8,-4
CC1(OC(=O)CCc2ccccc2)C(=O)C=C2C=C(c3ccc(C#N)cc3)N(C(CO)CO)C=C2C1=O (stereo not given),i,71*,2,2,.,-5
Cc1cc(C(=O)Nc2ccc(Nc3ccccc3)cc2)ccc1[N+](=O)[O-],i,64*,-10,-3,6,-3
CCCCNc1c(-c2ccc(OC)c(SC3CCCCC3)c2)nc2ccc(C)cn12,.,86*!,.,-13,.,77*
CCOC(=O)c1nnc(-c2ccccc2)nc1Sc1c(Cl)cccc1Cl,i,96*,4,7,4,57
Cc1cc(NC(=O)c2cc3n(n2)C(C(F)(F)F)CC(c2ccco2)N3)n(-c2ccccc2)n1 (stereo not given),i,-3,-5,-4,6,.
COCCn1c(SCc2cccc(F)c2)nc2cc(C(=O)OC)ccc2c1=O,i,75*,1,-1,-14,-12
Cn1cc([N+](=O)[O-])c(C(=O)Nc2cc(Oc3cccnc3)cc([N+](=O)[O-])c2)n1,i,.,-3,.,5,.
C=CCc1cccc(/C=N/NC(=O)CNc2ccccc2)c1O,i,-2,-5,-6,0,.
COc1cc2c(cc1OC)C(CCc1ccccc1)=NCC2,+,63*,-2,-4,-25,-12
Cc1ccccc1-c1nc2sc3c(c2c(=O)o1)CCC3,i,-4,4,3,4,.
O=c1oc2ccccc2c2c1nc(C(F)(F)F)n2-c1ccccc1,i,67*,0,6,3,-3
